Results taken from PubChem BioAssay AID1159580 (chemical genetic matrix, 2015).
Screen size: about 5,500 compounds; about 2,000 (36%) were called active. Roughly 18% stayed inconclusive and do not appear here. Cut-off read from the data, not from the text of the source: active = normalized growth mostly below about 0.91 (no sharp cut-off); inconclusive = no clear call, values can overlap the other calls; inactive = mostly above about 0.92. This is one part of the list.

Test: chemical genetic growth profiling, strain panel (AID 1159580);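 note: tested at 20 µM; growth read once vehicle control cultures reached saturation at 30 °C; 1 = growth at the plate median or of vehicle wells; lower values mean less growth of the strain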
Conditions: growth OD
[1] = S. cerevisiae deletion strains, locus YBR021W, strain FUR4, active compounds read low
[2] = S. cerevisiae deletion strains, locus YBR229C, strain ROT2, active compounds read low
[3] = S. cerevisiae deletion strains, locus YCL029C, strain bik1, active compounds read low
[4] = S. cerevisiae deletion strains, locus YDL035C, strain GPR1, active compounds read low
[5] = S. cerevisiae deletion strains, locus YDL074C, strain BRE1, active compounds read low
[6] = S. cerevisiae deletion strains, locus YDL101C, strain DUN1, active compounds read low
[7] = S. cerevisiae deletion strains, locus YDL134C, strain PPH21, active compounds read low
[8] = S. cerevisiae deletion strains, locus YDL185W, strain tfp1, active compounds read low
[9] = S. cerevisiae deletion strains, locus YDL192W, strain arf1, active compounds read low
[10] = S. cerevisiae deletion strains, locus YDR101C, strain arx1, active compounds read low
[11] = S. cerevisiae deletion strains, locus YDR150W, strain NUM1, active compounds read low
[12] = S. cerevisiae deletion strains, locus YDR162C, strain NBP2, active compounds read low
[13] = S. cerevisiae deletion strains, locus YDR318W, strain mcm21, active compounds read low
[14] = S. cerevisiae deletion strains, locus YDR388W, active compounds read low
[15] = S. cerevisiae deletion strains, locus YDR502C, strain sam2, active compounds read low
[16] = S. cerevisiae deletion strains, locus YEL061C, strain CIN8, active compounds read low
[17] = S. cerevisiae deletion strains, locus YER110C, active compounds read low
[18] = S. cerevisiae deletion strains, locus YER155C, strain BEM2, active compounds read low
[19] = S. cerevisiae deletion strains, locus YER167W, strain BCK2, active compounds read low
[20] = S. cerevisiae deletion strains, locus YGL078C, strain dbp3, active compounds read low
[21] = S. cerevisiae deletion strains, locus YGL086W, strain mad1, active compounds read low
[22] = S. cerevisiae deletion strains, locus YGL248W, strain PDE1, active compounds read low
[23] = S. cerevisiae deletion strains, locus YGR078C, strain PAC10, active compounds read low
[24] = S. cerevisiae deletion strains, locus YGR135W, strain pre9, active compounds read low
[25] = S. cerevisiae deletion strains, locus YGR252W, strain gcn5, active compounds read low
[26] = S. cerevisiae deletion strains, locus YHR030C, strain SLT2, active compounds read low
[27] = S. cerevisiae deletion strains, locus YHR079C, strain IRE1 (second series), active compounds read low
[28] = S. cerevisiae deletion strains, locus YHR094C, strain hxt1, active compounds read low
[29] = S. cerevisiae deletion strains, locus YHR129C, strain ARP1, active compounds read low
[30] = S. cerevisiae deletion strains, locus YHR200W, strain rpn10, active compounds read low
[31] = S. cerevisiae deletion strains, locus YIL066C, strain RNR3, active compounds read low
[32] = S. cerevisiae deletion strains, locus YIL073C, strain SPO22, active compounds read low
[33] = S. cerevisiae deletion strains, locus YIL125W, strain kgd1, active compounds read low
[34] = S. cerevisiae deletion strains, locus YIR030C, strain dcg1, active compounds read low
[35] = S. cerevisiae deletion strains, locus YJL095W, strain BCK1, active compounds read low
[36] = S. cerevisiae deletion strains, locus YJL134W, strain LCB3, active compounds read low
[37] = S. cerevisiae deletion strains, locus YJL168C, strain set2, active compounds read low
[38] = S. cerevisiae deletion strains, locus YJL187C, strain SWE1 (second series), active compounds read low
[39] = S. cerevisiae deletion strains, locus YJR043C, strain POL32, active compounds read low
[40] = S. cerevisiae deletion strains, locus YJR075W, strain HOC1, active compounds read low
[41] = S. cerevisiae deletion strains, locus YKL009W, strain mrt4, active compounds read low
[42] = S. cerevisiae deletion strains, locus YKL068W, active compounds read low
[43] = S. cerevisiae deletion strains, locus YKL085W, strain MDH1 (second series), active compounds read low
[44] = S. cerevisiae deletion strains, locus YKL085W, strain MDH1, active compounds read low
[45] = S. cerevisiae deletion strains, locus YKR001C, strain vps1, active compounds read low
[46] = S. cerevisiae deletion strains, locus YLR039C, strain RIC1, active compounds read low
[47] = S. cerevisiae deletion strains, locus YLR058C, strain SHM2, active compounds read low
[48] = S. cerevisiae deletion strains, locus YLR102C, strain apc9, active compounds read low
[49] = S. cerevisiae deletion strains, locus YLR262C, strain YPT6, active compounds read low
[50] = S. cerevisiae deletion strains, locus YLR268W, strain sec22, active compounds read low
[51] = S. cerevisiae deletion strains, locus YLR330W, strain CHS5, active compounds read low
[52] = S. cerevisiae deletion strains, locus YLR342W, strain FKS1 (second series), active compounds read low
[53] = S. cerevisiae deletion strains, locus YLR371W, strain rom2, active compounds read low
[54] = S. cerevisiae deletion strains, locus YLR418C, strain cdc73, active compounds read low
[55] = S. cerevisiae deletion strains, locus YML016C, strain PPZ1, active compounds read low
[56] = S. cerevisiae deletion strains, locus YML032C, strain rad52, active compounds read low
[57] = S. cerevisiae deletion strains, locus YML124C, strain tub3, active compounds read low
[58] = S. cerevisiae deletion strains, locus YMR078C, strain ctf18, active compounds read low
[59] = S. cerevisiae deletion strains, locus YMR223W, strain ubp8, active compounds read low
[60] = S. cerevisiae deletion strains, locus YMR263W, strain SAP30, active compounds read low
[61] = S. cerevisiae deletion strains, locus YMR307W, strain GAS1, active compounds read low
[62] = S. cerevisiae deletion strains, locus YNL067W, strain RPL9B, active compounds read low
[63] = S. cerevisiae deletion strains, locus YNL233W, strain BNI4, active compounds read low
[64] = S. cerevisiae deletion strains, locus YNL250W, strain rad50, active compounds read low
[65] = S. cerevisiae deletion strains, locus YNL271C, strain bni1, active compounds read low
[66] = S. cerevisiae deletion strains, locus YNL298W, strain CLA4, active compounds read low
[67] = S. cerevisiae deletion strains, locus YNL307C, strain MCK1, active compounds read low
[68] = S. cerevisiae deletion strains, locus YNR052C, strain pop2, active compounds read low
[69] = S. cerevisiae deletion strains, locus YOL006C, strain TOP1, active compounds read low
[70] = S. cerevisiae deletion strains, locus YOL012C, strain htz1
[71] = S. cerevisiae deletion strains, locus YOL147C, strain pex11, active compounds read low
[72] = S. cerevisiae deletion strains, locus YOR061W, strain CKA2, active compounds read low
[73] = S. cerevisiae deletion strains, locus YOR069W, strain VPS5, active compounds read low
[74] = S. cerevisiae deletion strains, locus YOR136W, strain idh2, active compounds read low
[75] = S. cerevisiae deletion strains, locus YOR144C, strain elg1, active compounds read low
[76] = S. cerevisiae deletion strains, locus YOR184W, strain ser1, active compounds read low
[77] = S. cerevisiae deletion strains, locus YOR316C, strain cot1, active compounds read low
[78] = S. cerevisiae deletion strains, locus YPL241C, strain CIN2, active compounds read low
[79] = S. cerevisiae deletion strains, locus YPR119W, strain clb2, active compounds read low
[80] = S. cerevisiae deletion strains, locus YPR141C, strain kar3, active compounds read low
[81] = S. cerevisiae deletion strains, locus YPR163C, strain tif3, active compounds read low
[82] = S. cerevisiae deletion strains, locus YPR167C, strain met16, active compounds read low
[83] = S. cerevisiae deletion strains, strain wtn01, active compounds read low
[84] = S. cerevisiae strains, strain wild type, active compounds read low

Measured: normalized growth

Cc1occc(=O)c1/C=C/O
inactive: [1] 0.994 | [2] 1 | [3] 1.02 | [4] 0.999 | [5] 1.01 | [6] 1 | [7] 0.997 | [8] 1.03 | [9] 1.02 | [10] 0.989 | [11] 0.999 | [12] 0.991 | [13] 1.01 | [14] 1.01 | [15] 0.995 | [16] 1 | [17] 1.02 | [18] 0.996 | [19] 0.996 | [20] 1.03 | [21] 0.989 | [22] 0.995 | [23] 0.996 | [24] 1.02 | [25] 0.985 | [26] 1 | [27] 1.02 | [28] 1.01 | [29] 1 | [30] 1.01 | [31] 1 | [32] 1.03 | [33] 1.01 | [34] 1.01 | [35] 0.989 | [36] 1.01 | [37] 1.01 | [38] 0.998 | [39] 0.991 | [40] 0.995 | [41] 1.01 | [42] 1.01 | [43] 1.02 | [44] 1.02 | S. cerevisiae deletion strains, locus YKL190W, strain CNB1, active compounds read low 1.01 | [45] 1.01 | [46] 1.02 | [47] 1 | [48] 1.01 | [49] 1.07 | [50] 1.01 | [51] 1 | [52] 1.01 | [53] 1.02 | [54] 0.977 | [55] 1 | [56] 1.01 | [57] 1.01 | [58] 1 | [59] 0.997 | [60] 0.999 | [61] 1.02 | [62] 0.993 | S. cerevisiae deletion strains, locus YNL153C, strain GIM3, active compounds read low 0.994 | [63] 0.974 | [64] 1.01 | [65] 1.04 | [66] 1.02 | [67] 1.02 | [68] 1.01 | [69] 0.981 | [70] 0.887 | [71] 1.01 | [72] 1.01 | [73] 1 | [74] 1.02 | [75] 1.01 | [76] 1 | [77] 1.03 | [78] 1 | [79] 1.02 | [80] 1.02 | [81] 0.994 | [82] 1.02 | [83] 1.03 | [84] 1.01

CCCc1occc(=O)c1/C=C/O
inactive: S. cerevisiae deletion strains, locus YAL013W, strain DEP1, active compounds read low 0.98 | [1] 0.999 | [2] 0.987 | [3] 0.97 | [4] 0.981 | [5] 1.01 | [6] 0.982 | [7] 0.939 | [8] 0.97 | [9] 0.923 | [10] 0.943 | [11] 0.983 | [12] 0.927 | [13] 0.942 | [14] 0.964 | [16] 0.98 | [17] 0.963 | [18] 0.967 | [19] 0.936 | [20] 1 | [21] 0.979 | [22] 0.949 | [23] 0.964 | [24] 0.948 | [25] 0.925 | [26] 0.986 | [27] 0.959 | [28] 0.957 | [29] 0.974 | [30] 0.95 | [31] 0.97 | [32] 0.992 | [33] 0.964 | [34] 0.955 | [35] 0.909 | [36] 0.984 | [37] 0.987 | [38] 0.963 | [39] 0.943 | [40] 0.945 | [41] 1.02 | [42] 0.972 | [43] 0.96 | [44] 0.96 | [46] 0.929 | [47] 0.973 | [48] 0.966 | [49] 0.922 | [50] 0.98 | [51] 0.969 | [52] 0.982 | [53] 0.964 | [54] 0.872 | [55] 0.97 | [56] 0.925 | [57] 0.954 | [58] 0.931 | [59] 0.969 | [60] 0.975 | [61] 0.94 | [62] 0.962 | [63] 0.962 | [64] 0.975 | [65] 0.972 | [66] 0.976 | [67] 0.956 | S. cerevisiae deletion strains, locus YNL322C, strain KRE1, active compounds read low 0.986 | [68] 0.993 | [69] 0.854 | [70] 1.14 | [71] 0.983 | [72] 0.998 | [73] 0.974 | [74] 0.985 | [75] 0.962 | [76] 0.922 | [77] 0.964 | [78] 0.979 | [79] 0.964 | [80] 0.946 | [81] 0.986 | [82] 0.958 | [83] 0.995 | [84] 0.968
active: [15] 0.913 | [45] 0.85
